Assay [1] deals with T1, CDK9/cyclin T1 (Homo sapiens) (UniProt O60563+P50750). The following applies: at 1 µM.
For assay [2], the target named is T1, CDK9/cyclin T1 (Homo sapiens). The following applies: at 10 µM.
The target in assay [3] is T2, Serine/threonine-protein kinase Chk1 (Homo sapiens) (UniProt O14757).
T2 sequence (whole entry): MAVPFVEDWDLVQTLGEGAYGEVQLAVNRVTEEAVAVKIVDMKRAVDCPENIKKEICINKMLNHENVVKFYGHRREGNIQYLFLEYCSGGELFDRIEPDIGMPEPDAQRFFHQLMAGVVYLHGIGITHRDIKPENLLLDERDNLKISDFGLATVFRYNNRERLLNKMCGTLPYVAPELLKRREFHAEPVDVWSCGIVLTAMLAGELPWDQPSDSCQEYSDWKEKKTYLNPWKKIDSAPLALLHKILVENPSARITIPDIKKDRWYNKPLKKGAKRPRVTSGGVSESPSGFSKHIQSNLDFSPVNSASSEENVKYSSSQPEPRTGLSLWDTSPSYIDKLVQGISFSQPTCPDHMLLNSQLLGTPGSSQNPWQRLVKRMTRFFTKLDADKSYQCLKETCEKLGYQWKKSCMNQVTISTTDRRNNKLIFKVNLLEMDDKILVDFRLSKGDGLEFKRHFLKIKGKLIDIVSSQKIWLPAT
The following applies: at 1 µM.

Assay [4] has as its target T2, Serine/threonine-protein kinase Chk1 (Homo sapiens). Conditions: at 10 µM.
The target in assay [5] is Serine/threonine-protein kinase Chk2 (Homo sapiens) (UniProt O96017). Conditions: at 1 µM.
For assay [6] the target is unchanged. The following applies: at 10 µM.
Assay [7] has as its target Casein kinase I isoform gamma-1 (Homo sapiens) (UniProt Q9HCP0). Conditions: at 10 µM.
Assay [8] deals with Casein kinase I isoform delta (Homo sapiens) (UniProt P48730). Conditions: at 1 µM.
The target is the same in assay [9]. The following applies: at 10 µM.
The target in assay [10] is T3, Casein kinase II (Homo sapiens) (UniProt P67870+P68400+P19784). Conditions: at 10 µM.
Assay [11] concerns the target Dual specificity protein kinase CLK2 (Homo sapiens) (UniProt P49760). Conditions: at 1 µM.
For assay [12] the target is unchanged. The following applies: at 10 µM.
The target in assay [13] is Dual specificity protein kinase CLK3 (Homo sapiens) (UniProt P49761). The following applies: at 1 µM.
Assay [14] has the same target. The following applies: at 10 µM.
Assay [15] addresses Casein kinase I isoform gamma-1 (Homo sapiens) (UniProt Q9HCP0). Conditions: at 1 µM.
For assay [16], the target named is T3, Casein kinase II (Homo sapiens). The following applies: at 1 µM.
For assay [17], the target named is Tyrosine-protein kinase CSK (Homo sapiens) (UniProt P41240). Conditions: at 1 µM.
Assay [18] has the same target. Conditions: at 10 µM.
Assay [19] deals with Casein kinase II subunit alpha' (Homo sapiens) (UniProt P19784). The following applies: at 10 µM.
For assay [20] the target is unchanged. Conditions: at 1 µM.

Sequence of Casein kinase I isoform delta (Homo sapiens) (P48730 whole entry, looked up, canonical isoform): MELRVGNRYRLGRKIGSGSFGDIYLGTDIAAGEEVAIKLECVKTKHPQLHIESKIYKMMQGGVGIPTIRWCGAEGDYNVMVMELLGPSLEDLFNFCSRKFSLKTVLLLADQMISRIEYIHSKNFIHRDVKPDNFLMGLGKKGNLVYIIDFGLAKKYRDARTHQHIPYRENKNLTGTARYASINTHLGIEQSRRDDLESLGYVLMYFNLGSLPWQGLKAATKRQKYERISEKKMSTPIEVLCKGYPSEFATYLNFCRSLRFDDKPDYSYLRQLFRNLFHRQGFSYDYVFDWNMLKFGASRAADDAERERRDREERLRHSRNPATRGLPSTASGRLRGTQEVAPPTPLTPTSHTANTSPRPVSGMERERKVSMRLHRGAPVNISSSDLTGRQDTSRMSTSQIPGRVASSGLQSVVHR
Sequence of Serine/threonine-protein kinase Chk2 (Homo sapiens) (O96017 whole entry): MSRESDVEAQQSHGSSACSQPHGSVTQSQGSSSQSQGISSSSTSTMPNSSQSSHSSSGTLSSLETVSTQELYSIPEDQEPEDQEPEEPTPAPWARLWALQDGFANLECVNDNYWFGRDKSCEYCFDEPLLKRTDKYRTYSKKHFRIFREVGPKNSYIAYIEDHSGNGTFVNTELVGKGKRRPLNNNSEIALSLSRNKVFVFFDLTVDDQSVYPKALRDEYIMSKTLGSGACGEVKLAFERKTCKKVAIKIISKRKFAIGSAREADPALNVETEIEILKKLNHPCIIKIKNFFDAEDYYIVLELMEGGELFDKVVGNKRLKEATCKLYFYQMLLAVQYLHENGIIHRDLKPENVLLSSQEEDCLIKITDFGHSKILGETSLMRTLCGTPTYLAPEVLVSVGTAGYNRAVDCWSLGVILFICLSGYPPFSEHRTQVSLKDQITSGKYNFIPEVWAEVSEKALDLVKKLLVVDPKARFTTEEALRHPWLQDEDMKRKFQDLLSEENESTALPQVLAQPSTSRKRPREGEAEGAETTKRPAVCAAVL
Sequence of Tyrosine-protein kinase CSK (Homo sapiens) (P41240 2-450 limits assumed): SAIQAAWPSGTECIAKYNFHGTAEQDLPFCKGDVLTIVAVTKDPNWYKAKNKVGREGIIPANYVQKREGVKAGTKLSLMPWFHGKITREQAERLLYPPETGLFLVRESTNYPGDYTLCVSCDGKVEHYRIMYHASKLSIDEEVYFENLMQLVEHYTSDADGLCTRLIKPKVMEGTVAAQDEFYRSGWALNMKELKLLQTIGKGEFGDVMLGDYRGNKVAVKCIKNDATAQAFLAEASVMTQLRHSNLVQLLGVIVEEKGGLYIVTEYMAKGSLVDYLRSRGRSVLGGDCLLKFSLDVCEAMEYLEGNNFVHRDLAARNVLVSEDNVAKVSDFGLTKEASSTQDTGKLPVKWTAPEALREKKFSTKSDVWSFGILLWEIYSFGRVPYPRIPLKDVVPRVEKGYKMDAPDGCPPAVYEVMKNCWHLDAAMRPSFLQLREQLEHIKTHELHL
Sequence of Dual specificity protein kinase CLK3 (Homo sapiens) (P49761 whole entry, looked up): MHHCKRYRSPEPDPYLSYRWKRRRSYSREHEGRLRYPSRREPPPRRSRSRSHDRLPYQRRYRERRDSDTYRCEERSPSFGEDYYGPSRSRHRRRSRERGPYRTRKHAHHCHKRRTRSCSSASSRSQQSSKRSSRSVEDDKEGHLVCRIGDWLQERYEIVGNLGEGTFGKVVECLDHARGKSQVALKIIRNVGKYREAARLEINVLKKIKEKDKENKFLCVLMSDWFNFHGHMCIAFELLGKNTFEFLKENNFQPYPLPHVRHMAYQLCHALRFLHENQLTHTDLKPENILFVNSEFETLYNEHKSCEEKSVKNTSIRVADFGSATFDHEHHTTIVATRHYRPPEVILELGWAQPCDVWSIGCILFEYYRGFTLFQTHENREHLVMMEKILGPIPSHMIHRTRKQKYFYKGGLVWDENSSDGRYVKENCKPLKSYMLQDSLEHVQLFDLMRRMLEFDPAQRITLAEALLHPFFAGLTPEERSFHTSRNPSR
Sequence of Casein kinase I isoform gamma-1 (Homo sapiens) (Q9HCP0 whole entry, looked up, canonical isoform): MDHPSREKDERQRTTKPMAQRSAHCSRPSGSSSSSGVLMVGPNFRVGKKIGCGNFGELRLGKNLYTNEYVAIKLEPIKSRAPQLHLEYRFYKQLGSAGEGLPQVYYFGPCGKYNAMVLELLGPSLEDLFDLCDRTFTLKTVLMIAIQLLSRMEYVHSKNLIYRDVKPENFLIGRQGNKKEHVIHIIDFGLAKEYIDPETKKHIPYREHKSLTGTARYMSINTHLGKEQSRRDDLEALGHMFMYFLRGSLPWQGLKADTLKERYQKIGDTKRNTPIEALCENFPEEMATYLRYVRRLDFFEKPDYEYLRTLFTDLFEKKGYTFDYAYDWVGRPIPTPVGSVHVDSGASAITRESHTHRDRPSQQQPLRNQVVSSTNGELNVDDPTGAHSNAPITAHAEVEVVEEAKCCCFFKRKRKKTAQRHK
Sequence of Dual specificity protein kinase CLK2 (Homo sapiens) (P49760 whole entry, looked up): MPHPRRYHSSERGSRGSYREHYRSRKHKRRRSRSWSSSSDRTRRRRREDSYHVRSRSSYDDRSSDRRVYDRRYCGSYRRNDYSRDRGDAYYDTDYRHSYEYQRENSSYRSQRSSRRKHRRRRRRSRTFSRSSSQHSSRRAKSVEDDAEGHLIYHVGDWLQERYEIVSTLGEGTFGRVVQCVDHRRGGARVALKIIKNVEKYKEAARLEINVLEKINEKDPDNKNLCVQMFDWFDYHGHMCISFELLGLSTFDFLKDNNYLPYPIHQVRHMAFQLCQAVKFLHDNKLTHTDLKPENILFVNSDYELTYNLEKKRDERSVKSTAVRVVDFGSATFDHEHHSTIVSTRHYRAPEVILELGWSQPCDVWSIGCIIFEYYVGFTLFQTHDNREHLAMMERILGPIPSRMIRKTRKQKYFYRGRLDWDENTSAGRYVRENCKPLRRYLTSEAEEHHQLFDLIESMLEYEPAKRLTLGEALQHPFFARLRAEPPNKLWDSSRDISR
T3 sequence (P19784 whole entry, looked up): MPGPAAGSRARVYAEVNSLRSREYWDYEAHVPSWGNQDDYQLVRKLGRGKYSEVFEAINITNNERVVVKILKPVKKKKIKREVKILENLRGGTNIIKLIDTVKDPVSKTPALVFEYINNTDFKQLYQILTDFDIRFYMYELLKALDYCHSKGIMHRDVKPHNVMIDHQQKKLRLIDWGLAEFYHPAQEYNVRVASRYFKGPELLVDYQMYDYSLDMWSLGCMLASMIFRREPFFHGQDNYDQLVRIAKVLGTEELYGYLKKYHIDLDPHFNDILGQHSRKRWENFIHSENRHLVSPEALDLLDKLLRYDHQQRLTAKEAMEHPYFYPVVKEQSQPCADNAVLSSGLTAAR
T3 sequence (P67870 whole entry, looked up): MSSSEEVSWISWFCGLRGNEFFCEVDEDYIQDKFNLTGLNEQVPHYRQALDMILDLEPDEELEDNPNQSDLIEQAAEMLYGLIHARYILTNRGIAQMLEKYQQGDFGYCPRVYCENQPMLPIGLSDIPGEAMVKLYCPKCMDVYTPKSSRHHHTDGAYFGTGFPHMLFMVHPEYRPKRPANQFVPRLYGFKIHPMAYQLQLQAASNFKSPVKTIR
T3 sequence (P68400 whole entry, looked up): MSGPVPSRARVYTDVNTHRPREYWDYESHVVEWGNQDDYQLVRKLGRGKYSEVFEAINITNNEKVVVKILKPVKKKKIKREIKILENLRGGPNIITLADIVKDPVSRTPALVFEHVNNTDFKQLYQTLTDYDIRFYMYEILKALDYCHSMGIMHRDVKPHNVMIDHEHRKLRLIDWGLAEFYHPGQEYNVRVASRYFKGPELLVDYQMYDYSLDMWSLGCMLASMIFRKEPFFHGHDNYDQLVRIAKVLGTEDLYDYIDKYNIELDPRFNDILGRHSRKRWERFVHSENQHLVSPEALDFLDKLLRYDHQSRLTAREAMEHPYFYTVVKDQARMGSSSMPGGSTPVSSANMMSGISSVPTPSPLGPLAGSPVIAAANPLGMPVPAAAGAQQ
Sequence of Casein kinase II subunit alpha' (Homo sapiens) (P19784 whole entry, looked up): as the sequence (P19784 whole entry, looked up) above

Broadly, the residual activity is the signal under treatment as a percentage of the control signal. Consider `COc1ccc2c(c1)c(C1=C(c3c[nH]c4ccccc34)C(=O)NC1=O)cn2CCCN(C)C`, for which the residual activity in [1] turned out to be 29%; in assay [2], 4%; in [3] it was 67%; in assay [4] it was 41%; in [5], 34%; in [6] it was 9%. Besides, the residual activity in assay [7] was found to be 96%; in [8], 79%; in assay [9], 76%; in assay [10], 111%; in assay [11] it was 14%; in assay [12], 2%. In addition, the figures for the residual activity in assay [13] and in [14] were 59% and 45%, respectively.

On to `Cn1sc(=O)n(Cc2ccccc2)c1=O`, for which the residual activity came out at 93% in assay [1]; 79% in assay [2]; 88% in assay [3]; 90% in [4]; 71% in assay [5]; 67% in assay [6]. Moreover, the residual activity was found to be 96% in [15]; 89% in assay [7]; 81% in assay [8]; 84% in assay [9]; 85% in [16]; 90% in assay [10]. Besides, the residual activity worked out at 64% in [13], 74% in assay [14], 92% in assay [17] and 90% in assay [18].

In the case of `Nc1ncnc2c1cnn2-c1ccccc1`, the residual activity in assay [1] turned out to be 102%; in assay [2] it was 73%; in assay [3], 91%; in [4], 83%; in assay [5], 92%; in assay [15], 98%. Moreover, the residual activity was 99% in assay [7]; 85% in [8]; 36% in [9]; 87% in [16]; 36% in assay [10]; 58% in assay [19]. Also, the residual activity in assay [13] came to 87%; in [14], 99%.

Consider `Cc1cc(C)c(/C=C2\C(=O)Nc3ccccc32)[nH]1`, for which the residual activity in assay [1] turned out to be 100%; in assay [2], 78%; in assay [3], 72%; in assay [4], 38%; in assay [5], 18%; in assay [6] it was 3%. The residual activity was 13% in assay [8]; 2% in assay [9]; 49% in [11]; 37% in [12]; 80% in assay [13]; 11% in [14].

`O=C1Cc2c([nH]c3ccc([N+](=O)[O-])cc23)-c2ccccc2N1`: the residual activity in [1] stood at 1%; in [2], 2%; in assay [3], 39%; in [5] it was 3%; in assay [6], 1%; in assay [14], 82%.

`O=C1C(Cl)=C(N2C(=O)CCC2=O)C(=O)c2ccccc21`: the residual activity in [1] was determined as 86%; in assay [2], 87%; in assay [3] it was 94%; in assay [4], 87%; in assay [5] it was 88%; in assay [6], 84%. In addition, the residual activity in assay [8] worked out at 91%; in assay [9], 85%; in [16], 99%; in assay [10], 100%; in assay [20], 100%; in assay [19] it was 98%. Besides, the residual activity was 102% in assay [11], 80% in assay [12], 89% in assay [13] and 79% in assay [14].

In the case of `Nc1ncnc2[nH]nc(Nc3ccc(F)cc3)c12`, the residual activity in assay [1] came to 80%; in assay [2] it was 36%; in [4], 60%; in [5], 73%; in assay [6] it was 59%; in assay [7], 66%. For the same compound, the residual activity was 42% in [8]; 7% in [9]; 104% in [16]; 104% in assay [20]; 73% in assay [19]; 109% in [11]. The residual activity in assay [12] was 68%; in [17], 90%; in [18], 65%.

On to `Nc1nc(Nc2ccc(S(N)(=O)=O)cc2)nn1C(=O)c1c(F)cccc1F`, for which the residual activity in [1] is 0%; in assay [2], 0%; in assay [3], 82%; in assay [4], 31%; in assay [5] it was 52%; in assay [6] it was 11%. In addition, the residual activity in assay [8] is 100%; in assay [16], 111%; in [10] it was 97%; in assay [20], 104%; in assay [19], 99%; in assay [11] it was 40%. In addition, the residual activity came out at 9% in [12]; 20% in assay [13]; 0% in assay [14]; 99% in [17]; 100% in assay [18].

Consider `NC(=O)Nc1sc(-c2ccc(F)cc2)cc1C(N)=O`, for which the residual activity in assay [1] was found to be 89%; in assay [2], 42%; in assay [3], 37%; in assay [4] it was 7%; in assay [5], 34%; in assay [6] it was 4%. For the same compound, the residual activity in assay [15] turned out to be 104%; in assay [7] it was 71%; in assay [8], 71%; in assay [9], 31%; in assay [16], 68%; in assay [10], 34%. For the same compound, the residual activity in assay [20] came out at 78%; in [19], 18%; in assay [11] it was 105%; in assay [12], 46%; in assay [17] it was 92%; in [18], 56%.

Take `CCCC(=O)Oc1ccc2[nH]c(C(=O)c3cc4ccccc4[nH]3)cc2c1`: the residual activity amounted to 108% in assay [1]; 88% in assay [2]; 79% in [3]; 89% in [4]; 93% in assay [5]; 97% in assay [6]. Further, the residual activity in assay [15] amounted to 90%; in assay [7], 92%; in assay [8] it was 87%; in assay [9], 101%; in assay [16], 86%; in assay [10], 106%. In addition, the residual activity in [20] worked out at 132%; in assay [19], 98%; in assay [11], 122%; in assay [12], 101%; in [13] it was 81%; in assay [17] it was 101%. For the same compound, the residual activity in [18] turned out to be 100%.

Turning to `O=C(O)/C=C/c1cc(Br)c(Br)c(Br)c1Br`, the residual activity in assay [1] was 69%; in assay [2], 13%; in [3], 107%; in assay [4] it was 97%; in assay [5] it was 59%; in assay [6], 33%. Moreover, the residual activity was 103% in [15]; 76% in assay [7]; 56% in [8]; 12% in [9]; 12% in assay [16]; -8% in assay [10]. Moreover, the residual activity was 33% in assay [20]; 5% in [19]; 102% in assay [11]; 49% in assay [12]; 79% in assay [13]; 52% in assay [14].

As to `O=C1NC(=O)C(c2c[nH]c3ccccc23)=C1c1c[nH]c2ccccc12`, the residual activity in assay [1] turned out to be 36%; in assay [2], 5%; in assay [4] it was 53%; in assay [5], 73%; in assay [6], 25%; in [9] it was 56%. Further, the residual activity in [20] worked out at 118%; in assay [11] it was 27%; in assay [12], 5%; in assay [13], 60%; in assay [14] it was 29%.

`COc1cc2c(cc1OC)-c1n[nH]c(Nc3cccc(F)c3)c1C2`: the residual activity in assay [1] was 99%; in assay [2], 50%; in assay [3] it was 72%; in assay [4], 75%; in assay [5], 82%; in assay [6], 70%. Also, the residual activity in assay [7] is 73%; in assay [8], 76%; in assay [9], 39%; in [16], 82%; in assay [10], 106%; in assay [11], 108%. Further, the residual activity in assay [12] was determined as 68%; in assay [13], 59%; in [14] it was 48%; in assay [17], 80%; in assay [18] it was 29%.

`O=C(c1ccccc1)c1ccc(N2CCOCC2)cc1O`: the residual activity in [1] was 89%; in [2], 47%; in assay [3] it was 86%; in assay [4] it was 90%; in [5], 86%; in [15], 86%. The residual activity came out at 100% in [7]; 88% in assay [8]; 92% in [9]; 88% in assay [16]; 113% in assay [10]; 122% in [20]. The residual activity in [13] came out at 89%; in assay [18], 84%.

(Values after ChEMBL document CHEMBL2218924, “A broad activity screen in support of a chemogenomic map for kinase signalling research and drug discovery” (Biochem J, 2013).)
